From PMC5540273 (PLoS ONE, 2017)

system: TYRO3; details: concentration: 1 μM, replicates: in singlicate; n = 1
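Also: KINOMEscan kinase panel screen.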

SMILES	%Inh [%]
COc1cc2nccc(Nc3ccc(NC(=O)c4ccc(C)cc4)c(O)c3)c2cc1OC.Cl [GW440132]	0
O=C(Nc1ccc2c(c1)OCO2)NC1CCN(c2ccnc(Nc3ccc(F)cc3)n2)C1 (stereo not shown) [GSK1379724]	0
O=C1NC(=O)C(N2CCc3ccccc32)=C1c1ccccc1Cl [SB-373598]	0
Fc1cccc(COc2nnc(-c3ccc4c(c3)CCO4)o2)c1	0
Cc1cccc(-c2nc(Nc3cccc(C(N)=O)c3)c3ccccc3n2)n1 [GW876019]	9
Cc1c(O)cccc1Nc1ccnc2ccc(C(F)(F)F)cc12.Cl [GW466413]	3
COc1ccc(Nc2nccc(-c3cccc(NC(=O)c4cc5cc(F)ccc5[nH]4)c3)n2)cc1 [GSK1229782]	23
Cc1cc(NCC(c2ccccc2)c2ccccc2)nc(NCc2ccc(C(F)(F)F)cc2)n1 [GW497681]	0

system: ULK1; details: concentration: 1 μM, replicates: in singlicate; n = 1

SMILES	%Inh [%]
CS(=O)(=O)c1ccc(-c2c(-c3ncn[nH]3)sc(N3CCOCC3)c2C#N)cc1	3
CCn1c(-c2cccnc2O)nc2cnccc21 [SB-736715]	0
Cc1cc(-c2ccc3c(c2)CC[C@@H](N[C@@H](C)c2ccccc2)C3)cnc1N.Cl [GW412617]	19
COc1ccccc1CNC(=O)c1cc(C(=O)c2ccccc2C)c[nH]1 [GSK364507]	4
Cc1cccc(-c2nc(-c3ccc(S(C)(=O)=O)cc3)sc2-c2ccnc(NCCc3ccccc3)c2)c1	0
CC(=O)Nc1nc2cnc(Nc3cc(NC(=O)c4cccc(CCC#N)c4)ccc3C)nc2s1	0
Cc1cccc(-c2nc(C)cc(Nc3ccncc3)n2)n1 [GSK257997]	0
CS(=O)(=O)c1ccc(-c2nc3n(c2-c2ccncc2)CCC3)cc1 [SKF-105942]	19
Cl.c1ccc(-c2n[nH]cc2-c2ccnc(-c3ccc(CN4CCOCC4)cc3)c2)nc1 [GW776245]	0
Nc1ncnc2[nH]c(-c3ccccc3)nc12 [AH5015]	33
O=C(O)COc1ncnc2cc(-c3ccc4[nH]ncc4c3)sc12	43
COc1cc2ncn(-c3cc(OCC4CCCO4)c(C(N)=O)s3)c2cc1OC (stereo not shown) [GSK204607]	0
Cc1ccc(NC(=O)Nc2cc(C(C)(C)C)nn2-c2ccccc2)cc1 [GSK1014915]	17
Cc1cccc(-c2nc(Nc3ccc4[nH]ncc4c3)c3ccccc3n2)n1 [GW857175]	12
CC(C)(C)c1ccc(C(=O)Nc2cn3cc(Cl)ccc3n2)cc1	0
Cn1cncc1-c1ccc2ncnc(Nc3ccc(OCc4ccccc4)cc3)c2c1 [GW320571]	25
O=C(Nc1n[nH]c2nc(-c3nccs3)c(Br)cc12)C1CC1 [SB-742251]	21
CN1C(=O)C(Nc2ccc(Cl)c(C(=O)O)c2)=C(c2ccc(Cl)cc2)C1=O [SB-404290]	2

SMILES	%Inh [%]
Cc1cc(N2Cc3ccccc3C2)nc(Nc2ccc(S(=O)(=O)N3CCOCC3)cc2)n1.Cl [GSK1669917]	0
CN(C)CCN(C)C(=O)c1cc(-c2ccncc2)c(-c2ccc(Cl)c(O)c2)o1.Cl.Cl [SB-710397]	13
Cc1csc(-c2nc(Nc3ccncc3)c3ccccc3n2)n1 [GW869640]	33
Cc1ccc(NC(=O)Nc2cccc(Cl)c2)cc1-c1ccc(C(=O)Nc2ccncc2)cc1 [GSK1398468]	11
O=C(Nc1n[nH]c2cc(-c3cccc(F)c3F)ccc12)C1CC1 [SB-733894]	0
O=C(Nc1ccccc1)Nc1cccc(Oc2ccc3nccn3n2)c1	0
Cl.O=C(Nc1cccc(-c2nn3ncccc3c2-c2ccnc(Nc3cccnc3)n2)c1)c1c(F)cccc1F [GSK312879]	34
O=C(Nc1n[nH]c2nc(-c3nccs3)c(Br)cc12)C1CCCC1 [SB-742609]	5
COc1cc(Nc2nccc(N3CCC(NC(=O)Nc4cc(C)ccc4C)C3)n2)cc(OC)c1OC (stereo not shown) [GSK1379762]	19
COc1cc2nccc(Nc3ccc(NC(=O)c4ccc(C)cc4)c(O)c3)c2cc1OC.Cl [GW440132]	21
O=C(Nc1ccc2c(c1)OCO2)NC1CCN(c2ccnc(Nc3ccc(F)cc3)n2)C1 (stereo not shown) [GSK1379724]	9
O=C1NC(=O)C(N2CCc3ccccc32)=C1c1ccccc1Cl [SB-373598]	61
Fc1cccc(COc2nnc(-c3ccc4c(c3)CCO4)o2)c1	0
Cc1cccc(-c2nc(Nc3cccc(C(N)=O)c3)c3ccccc3n2)n1 [GW876019]	0
Cc1c(O)cccc1Nc1ccnc2ccc(C(F)(F)F)cc12.Cl [GW466413]	2
COc1ccc(Nc2nccc(-c3cccc(NC(=O)c4cc5cc(F)ccc5[nH]4)c3)n2)cc1 [GSK1229782]	16
Cc1cc(NCC(c2ccccc2)c2ccccc2)nc(NCc2ccc(C(F)(F)F)cc2)n1 [GW497681]	0
